Compound activity deposited in PubChem by National Center for Advancing Translational Sciences (NCATS).
This excerpt belongs to a sample that is enriched for hits.
KDM5B inh = KDM5B demethylase inhibition; Q9UGL1; KDM5B demethylase, FDH-coupled NADH fluorescence (FDH is formaldehyde dehydrogenase); Potency, µM (highest dose often 57.7 µM), usual class: inhibitors; 220,000 tested, 2.6% active; AID 1347165; active means well fitted inhibition curve with a large enough effect; further: 0% is about no effect; nearly all actives have a fitted effect of over 70% in size
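Here, H3K4me3 peptide (12.5 µM in substrate mix) is demethylated by KDM5BΔAP, 200 nM final, after 10 min compound exposure. Formaldehyde product is coupled through FDH (0.25 U/mL in mix) to NADH fluorescence; 30-min ΔRFU feeds dose-response curves.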
Active calls of the source: *; i = inactive. Potency means the concentration at half of the fitted maximal effect.

SMILES | KDM5B inh
O=C1NCCCCCCN(C(=O)c2ccco2)[C@H]2CCC[C@@H]12 | i
Cc1ccc(C(=O)N2CCc3cc(CNC(=O)COc4ccccc4)ccc32)cc1 | i
COc1cccc(CNC(=O)[C@@H]2C[C@@H](O)CN2C2CCN(C(=O)COc3cccc(C)c3)CC2)c1 | i
Cc1noc(C)c1[S+](=O)([O-])N1CCC2(C1)C(=O)N(CCc1ccccc1)c1ccccc12 (centres undefined) | i
O=C1CC2(CCN(CC3CC3)CC2)Oc2ccccc21 | 32µM*
CC(=O)c1cccc(OCc2cccc(C(N)=O)c2)c1 | i
COc1ccc(-c2cc(N3CCC(NC(=O)c4cc(C)ccc4C)CC3)n[nH]2)cc1 | i
CC(C)CCNC(=O)N1CCC(OC2CCN(Cc3ccccc3)CC2)CC1 | i
O=CNC12CCC3CC(CC(C3)C1)C2 | i
COc1ccc(-c2cnc(Nc3cccnc3)c3c2CCO3)cn1 | i
COc1cccc(NC(=O)CN(C)C(=O)CSc2ncnc3scc(-c4ccccc4)c23)c1 | i
Cc1cc(C(=O)NCC(F)(F)F)c2c(C3CCNCC3)noc2n1 | i
C=CCNC(=O)c1nc(-c2ccc3[nH]ccc3c2)no1 | i
COc1cc(C(=O)N2CCC[C@H]2c2nc(-c3ccccc3Cl)no2)cc(OC)c1OC | i
Cc1ccc(Sc2ccc(N=CN(C)C)cc2)cc1C | i
CC(C)C(=O)N1CCN(Cc2coc(-c3ccc(Cl)cc3)n2)CC1 | i
Cn1cccc1CN1CCC2CC(=O)NCCC2C1 (centres undefined) | 100µM*
C=CCOc1cc(C)c2c(c1C)[C@H](O)C([C@H](C)C(=O)N(C)Cc1ccccc1)CC2 (some centres undefined) | 35µM*
O=C(CN1CCCC1c1ccccc1)Nc1cccc(F)c1 (centres undefined) | i
CCOC(=O)c1cc(NC(=O)C(C)CC)cc(C(=O)OCC)c1 (centres undefined) | i
Cc1ccc2cc(CSc3nnc(C(F)(F)F)n3C)c(Cl)nc2c1C | i
Cn1c(=O)c2c(ncn2CCC(=O)Nc2ccc(F)c(Cl)c2)n(C)c1=O | i
O=C(Nc1ccc(N2CCOCC2)cc1)[C@H]1CN(Cc2ccccc2)C[C@H]1C(=O)O | i
CNc1ncccc1C(=O)N1CC[C@@H](c2ccc3c(c2)OCO3)[C@H](O)C1 | 28µM*
Cc1ccc(-c2cnc(CCC(=O)N(C)CC(=O)Nc3ccccc3Br)o2)cc1 | i
SMILES | KDM5B inh
CC(=O)c1sc(-c2cccc(F)c2)nc1C | i
O=S(=O)(NC[C@H]1O[C@@H](CO)[C@@H](O)[C@H]1N1CCN(c2ccccn2)CC1)c1ccc(Cl)cc1 | 28µM*
COCCn1c(COc2ccc(C(C)(C)c3ccccc3)cc2)n[nH]c1=S | i
O=C(c1ccncc1)N1CC2CCC(C1)N2Cc1ccc(-c2ccccc2)cc1 | i
O=C(Nc1ncc(-c2cccc(F)c2)c2c1OCC2)c1c[nH]c2ccccc12 | i
COc1ccc2c(ccn2CCC(=O)Nc2ccc3c(c2)C(=O)N2CCC[C@H]2C(=O)N3)c1 | i
Cc1ccccc1CC(=O)NCc1nnc2ccc(-c3ccccc3)nn12 | 32µM*
O=C(c1ccccc1)c1ccc(OCC(=O)c2c[nH]c3ccccc23)cc1 | i
CCOc1ccccc1/C=C1/Cc2c(O)cccc2C1=O | i
Clc1ccc(-c2cc3c(cn2)CN(Cc2ccncc2)CCN3)cc1 | 32µM*
CCSc1nc2n(n1)C(c1ccccc1Cl)C1=C(CCCC1=O)N2 (centres undefined) | i
Cc1noc(C)c1-c1cc2cc(C(C)C)oc2c(NC2CCN(C)CC2)n1 | i
CC1(CCCCN2CCOCC2)COc2ccc(C(=O)NCc3ccc(F)cc3)cc2N1 (centres undefined) | 28µM*
CCn1c(=O)[nH]c(=O)c2c(C(=O)O)cc(C3CC3)nc21 | i
O=C(NCC1CCCCC1)c1ccc2c(c1)N(S(=O)(=O)c1ccccc1)CC2 | i
COc1ccc(C2CCCN2C(=O)Cn2cccnc2=O)c(OC)c1 (centres undefined) | i
O=C(Nc1ccc2[nH]ccc2c1)c1ccc(-c2ncc3cnc(C4=CCOCC4)cn23)cc1 | i
CC1(COc2cccnc2)COc2ccc(C(=O)N3CCOCC3)cc2N1 (centres undefined) | i
Cc1noc(-c2ccc(OC(F)(F)F)cc2)c1C(=O)NCc1ccccc1Cl | i
CCn1c(SC(C(=O)N2CCOCC2)c2ccccc2)nnc1-c1ccccc1OC (centres undefined) | i
CSc1cccc(NC(=O)c2cccc(C)c2)c1 | i
N#Cc1nc(-c2ccccc2)[nH]c1C#N | i
c1ccc(-c2cc3c(cn2)CN(Cc2ccc4[nH]ccc4c2)CCN3)cc1 | i
